# Calls of active or inactive are those of the source.
# Test: JC-1 mitochondrial signal, unstimulated adipocytes – cell-based, JC-1 fluorescence, 3T3-L1 adipocytes, 24 h, 100 nL compound, profiling panel (AID 1168); also: test concentration not given here
# Settings: JC-1 mitochondrial fluorescence, higher = more signal, called active from +8 up or from −8 down
row,SMILES,z-score
1,CN1CCC(CCCO)=CC1c1ccc(CN2CCCC2)cc1 (stereo unspecified),-0.0668 (inactive)
2,C=C[C@H](C)[C@@H](O)c1ccc(O)c2ccccc12,-0.641 (inactive)
3,COCCOC(=O)N1C(=O)[C@@]2(c3cc(C#CC4=CCCCC4)ccc31)[C@H](C(=O)N1CCc3cc(OC)c(OC)cc3C1)[C@H]1C(=O)O[C@H](c3ccccc3)[C@H](c3ccccc3)N1[C@@H]2c1ccccc1OCCO,2.17 (inactive)
4,COC(=O)C1=CC(CCCO)=CC(C2CC2)N(Cc2sc3ccccc3c2Cl)C=C1C(=O)OC (stereo unspecified),0.235 (inactive)
5,NC(=O)NCC#Cc1ccc2c(c1)[C@]1(C(=O)N2)[C@H](C(=O)N2CCCCCCC2)[C@H]2C(=O)O[C@H](c3ccccc3)[C@H](c3ccccc3)N2[C@@H]1c1ccc(OCCO)cc1,-2.9 (inactive)
6,COc1ccccc1CN1C(=O)c2ccccc2[C@@H](C(=O)NCCN2CCOCC2)[C@@H]1c1ccc(CO)cc1,0.364 (inactive)
7,O=c1cccc(C=Cc2ccccc2)o1,0.355 (inactive)
8,C=C[C@@H](COC(C)=O)N(Cc1ccc([N+](=O)[O-])cc1)S(=O)(=O)c1ccc(Br)cc1,0.0569 (inactive)
9,CC(C)C(=C=CC[C@@H](O)c1ccccc1OCCO)C[C@@H](O)c1ccccn1,-0.425 (inactive)
10,CCCCC=C[C@@H](NC(=O)c1ccc(C(=O)OC)cc1)c1ccccc1,-0.346 (inactive)
11,O=c1oc(-c2ccccc2)nc2cc(Br)ccc12,0.67 (inactive)
12,C=CC(COC(C)=O)NS(=O)(=O)c1ccc(Br)cc1 (stereo unspecified),-0.869 (inactive)
13,CS(=O)(=O)CCOC(=O)C1=CC(CCCO)=CC(c2cccs2)N(Cc2cc3c(cc2Br)OCO3)C=C1C(=O)OCCS(C)(=O)=O (stereo unspecified),0.252 (inactive)
14,CCC[C@@H]1C=C(C(=O)O)[C@H](c2ccc(C)cc2)N1S(=O)(=O)c1ccc(C)cc1,-0.119 (inactive)
15,CC(C)NC(=O)[C@@H]1c2ccccc2C(=O)N(Cc2ccccc2)[C@H]1c1ccc(CO)cc1,-1.5 (inactive)
16,Cc1ccc(S[C@]2(C(=O)NCc3ccccc3)CC(=O)N(Cc3ccccc3)[C@@H]2c2ccc(CO)cc2)cc1,0.645 (inactive)
17,COC(=O)c1ccc(C(O)C2C=CC3C(=O)N(C)C(=O)C3N2NC(=O)OC(C)(C)C)o1 (stereo unspecified),-0.429 (inactive)
18,COc1ccc(C(=O)Nc2cccc(CN3C(=O)[C@]4(O[C@H](CC(=O)N5CCC[C@H]5CO)[C@@H]([Si](C)(C)c5ccc(OC)cc5)[C@@H]4C)c4ccccc43)c2)cc1,0.248 (inactive)

row,SMILES,z-score
1,CC(C)Cc1ccc(CN2CC[C@@H](NS(=O)(=O)c3ccccc3)C2)cc1,0.787 (inactive)
2,C=CCC(OC(C)=O)[C@@H]1[C@@H](N(Cc2cccc3ccccc23)C(=O)c2cccc3ccccc23)c2cc(OCCCO)ccc2N1C(=O)c1ccc2ccccc2n1 (stereo partly specified),-1.2 (inactive)
3,COCCOC(=O)N1C(=O)[C@@]2(c3cc(C#CCNC(N)=O)ccc31)[C@H](c1ccc(OCCO)cc1)N1[C@H](c3ccccc3)[C@H](c3ccccc3)OC(=O)[C@H]1[C@@H]2C(=O)N1CCc2cc(OC)c(OC)cc2C1,1.65 (inactive)
4,O=C1C=CC(=O)[C@@H]2CC(COc3ccccc3)=C3[C@@H](CCc4ccccc4)OB(O)C[C@@H]3[C@H]12,-1.83 (inactive)
5,[N-]=[N+]=NCc1ccccc1[C@@H]1OC(c2ccc(OCCCO)cc2)=N[C@]1(Cc1ccccc1N=[N+]=[N-])C(=O)NCc1ccccc1,-0.385 (inactive)
6,NCCCCCCNC(=O)[C@H]1C[C@H]2C(=O)NCC(=O)N2[C@H]1c1cccc(OCCO)c1,-0.194 (inactive)
7,CCCCCN1CC=CC23O[C@@H]4/C=C\CCC(C)OC(=O)C4[C@H]2C(=O)N(CCCCCO)[C@@H]3C1=O (stereo partly specified),0.637 (inactive)
8,O=C(NCc1ccccc1)[C@]1(CCS(=O)(=O)c2ccccc2)N=C(c2ccc(OCCCO)cc2)O[C@@H]1c1ccccc1,0.499 (inactive)
9,C=CC(=C)C1=CCO[C@@H]1[C@H]1CCCN1S(=O)(=O)c1ccccc1[N+](=O)[O-],-0.736 (inactive)
10,COc1ccc(C(=O)Nc2cccc(CN3C(=O)[C@@]4(O[C@@H](CCn5cc(CCO)nn5)[C@H]([Si](C)(C)c5ccc(OC)cc5)[C@H]4C)c4ccccc43)c2)cc1,0.285 (inactive)
11,CCCC[C@H]1OB(O)C[C@H]2C1=C(C)C[C@H]1C(=O)N(Cc3ccccc3)C(=O)[C@H]12,0.203 (inactive)
12,COc1ccc(NN2C(C(O)c3ccc(OC)c(OCc4ccccc4)c3)C=CC3C(=O)N(C4CCCCC4)C(=O)C32)cc1 (stereo unspecified),0.353 (inactive)
13,COCC(=C=CC[C@H](O)c1ccc(OCCO)cc1)C[C@H](O)c1cc(Cl)cc(Cl)c1O,0.138 (inactive)
14,O=C/C=C/c1ccc2c(c1)OCO2,-0.0743 (inactive)
15,Cc1ccc(S[C@]2(C(=O)NCC(C)C)CC(=O)N(Cc3ccccc3Cl)[C@@H]2c2ccc(CO)cc2)cc1,-0.254 (inactive)
16,CN(C)C(=O)[C@]1(CCC(=O)OC(C)(C)C)N=C(c2ccc(OCCCO)cc2)O[C@@H]1c1ccccc1N=[N+]=[N-],2.52 (inactive)
17,[N-]=[N+]=NCc1ccccc1C[C@]1(C(=O)NCCN2CCOCC2)N=C(c2ccc(OCCCO)cc2)O[C@H]1c1ccccc1N=[N+]=[N-],0.707 (inactive)
18,O=C1O[C@H](c2ccccc2)[C@H](c2ccccc2)N2[C@H]1[C@@H](C(=O)Nc1nc3ccccc3s1)[C@]1(C(=O)Nc3ccccc31)[C@H]2c1ccc(O)cc1,0.032 (inactive)

# Reference: PubChem BioAssay
